Screens: PubChem, National Center for Advancing Translational Sciences (NCATS)
TDP1 cell CPT: growth inhibition of DT40 Tdp1-/-;hTDP1 cells with camptothecin (screen for TDP1 inhibitors) | Potency, µM (highest dose often 46.2 µM), for the others: top-dose activity change, negative = growth inhibition, most hits filed as inhibitors | hit rate 12% among 420,000 | chicken DT40 Tdp1-/-;hTDP1 cells + 20 nM CPT, ATP luminescence, 48 h; also: potency is read from the fitted curve at half-maximal effect; nearly all actives have a fitted effect of over 55% in size
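Cell growth measured by CellTiter-Glo luminescence after a minimum 48 h, 37 C compound exposure with 20 nM CPT in Tdp1-knockout DT40 cells stably expressing hTDP1, seeded 400/well; qHTS titration format.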
TDP1 cell noCPT: qHTS for Inhibitors of human tyrosyl-DNA phosphodiesterase 1 (TDP1): qHTS in cells in absence of CPT; hit rate 15% among 420,000; Potency, µM (top dose mostly 46.2 µM), for inactives: top-dose activity change, negative = growth inhibition, usual class: inhibitors; DT40 Tdp1-/- hTDP1 cells, no CPT, ATP luminescence, 48 h; also: potency is read from the fitted curve at half-maximal effect; nearly all actives have a fitted effect of over 55% in size
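DT40 Tdp1-/-;hTDP1 cells, no CPT (DMSO vehicle only), 400 cells/well; compounds pin-transferred; ≥48 hr, 37 °C; CellTiter-Glo 30 min RT dark, luminescence read.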
uPA surface inh: inhibitors of cell surface uPA generation; cell surface uPA generation assay, qHTS; Potency, µM (highest dose often 38.3 µM), inactives show top-dose activity change, negative = inhibition, actives largely listed as inhibitors; hit rate 0.31% among 330,000; AID 540303; active = well fitted inhibition curve with a large enough effect; inconclusive = small, poorly fitted or top-dose-only effect; inactive = no such curve, though single readings can be large or run the other way; tested in mouse RAW 264.7 cells; also: potency is read from the fitted curve at half-maximal effect; nearly all actives have a fitted effect of over 55% in size
IL-1B inflam inh: inflammasome signaling inhibition, IL-1 beta readout. AID 743279. hit rate 4.7% among 360,000. THP-1 LPS/ATP IL-1B secretion, AlphaLISA, 16 h; hits give low values. activity change, % at 57.5 µM; in the data active = activity change below about -50%; inconclusive = mostly about -30% to -49%
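THP-1 cells pretreated 1 hr with compounds (up to 57.5 uM final), then stimulated with LPS (250 ng/mL final) plus ATP (1.25 mM final); secreted IL-1B measured by AlphaLISA after 16 hr, decreased signal indicating inhibition.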
HT1080 IDH1KD tx: kills HT-1080 cells with IDH1 knockdown; HT-1080 IDH1 knockdown viability, ATP luminescence, 48 h; Potency, µM (top dose mostly 46.1 µM), inactives show top-dose activity, negative = toxicity, actives largely listed as cytotoxic; hit rate 2% among 360,000; AID 686971;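 also: potency is read from the fitted curve at half-maximal effect; 0% = DMSO wells and -100% = cell-free medium wells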
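Viability of IDH1-knockdown HT-1080 fibrosarcoma cells was assessed by CellTiter-Glo after 48 h at 37 °C with titrated compound; concentration-effect curves were classified by fit quality and response size.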
HT1080-NT tox: kills 2HG-producing HT-1080-NT fibrosarcoma cells; HT-1080-NT fibrosarcoma viability, CellTiter-Glo ATP luminescence, 48 h; Potency, µM (doses to about 46.1 µM), for the others: top-dose activity, negative = less viability, actives largely listed as cytotoxic; hit rate 1.6% among 360,000; AID 686970;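 also: NT is the 2HG producing partner of a matched IDH1 knockdown line; potency is read from the fitted curve at half-maximal effect; 0% = DMSO-treated cells and -100% = media-only wells without cells; nearly all actives have a fitted effect of over 55% in size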
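750 cells/well, RPMI + 5% FBS; 2 h settle, compound pin-transfer, 48 h at 37 degrees C. CellTiter-Glo 10 min RT, luminescence. Normalized to DMSO and media-only wells.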
Starred values were filed as active, the others as inactive. Compounds with a hit are over-represented: about 19% of the library has one in this group of screens. Unless noted, calls follow the shape of the dose curve; as a rule, active = well fitted curve in the direction sought with a large enough effect; inconclusive = small, poorly fitted or top-dose-only effect, or another doubt; inactive = no such curve, though single readings can be large; an effect the other way counts as inactive or inconclusive. Unless noted, % is scaled to controls: 0 for no effect and ±100 for the full control effect.

How did COC(=O)c1ccc(/C=C2/SC(=S)N(CCC(=O)N3CCOCC3)C2=O)cc1 do in these assays?
TDP1 cell CPT: 16.4µM*; TDP1 cell noCPT: 18.4µM*; uPA surface inh: -14.9%; IL-1B inflam inh: -11.4; HT1080 IDH1KD tx: 5.8%; HT1080-NT tox: 1.4%

What do the screens show for `CC(=O)NC(c1ccc(F)c(F)c1)c1nc(-c2cc3ccccc3o2)cs1` (stereo not given)?
TDP1 cell CPT: -3.9%; TDP1 cell noCPT: inconclusive; IL-1B inflam inh: -21.8; HT1080 IDH1KD tx: 0.5%; HT1080-NT tox: 4.0%

What do the screens show for `O=c1[nH]cc(CCc2ccccc2)c2ncncc12`?
TDP1 cell CPT: inconclusive; TDP1 cell noCPT: inconclusive; HT1080 IDH1KD tx: 20.8%; HT1080-NT tox: 16.2%

What do the screens show for `Cc1ccsc1CCN1C(=O)N(c2ccc(F)cc2)C(=O)C1CC(=O)Nc1ccccc1` (stereo not given)?
TDP1 cell CPT: inconclusive; TDP1 cell noCPT: 23.1µM*

How did COc1cc(C2CC(=O)Nc3cc4c(cc32)OCCO4)cc(OC)c1O (stereo not given) do in these assays?
TDP1 cell CPT: inconclusive; TDP1 cell noCPT: 20.6µM*

Results for O=C(O)c1ccc2c(c1)C(=O)N(CCc1c[nH]c3ccccc13)C2=O ?
TDP1 cell CPT: -6.0%; TDP1 cell noCPT: -15.8%; uPA surface inh: -2.7%; IL-1B inflam inh: -3.8; HT1080 IDH1KD tx: 4.7%; HT1080-NT tox: 1.3%

What do the screens show for `COc1ccc(-n2ncc3c(N(C)C4CCCCC4)ncnc32)cc1`?
TDP1 cell CPT: inconclusive; TDP1 cell noCPT: inconclusive; uPA surface inh: inconclusive; IL-1B inflam inh: -23.0; HT1080 IDH1KD tx: 12.3%; HT1080-NT tox: 16.4%

Results for CSc1ncccc1C(=O)NCCc1ccccc1 ?
TDP1 cell CPT: -5.3%; TDP1 cell noCPT: -6.0%; uPA surface inh: -1.3%; IL-1B inflam inh: -12.1; HT1080 IDH1KD tx: 23.0%; HT1080-NT tox: 23.9%

Results for Cc1ccc2nc(COc3ccccc3NC(=O)c3ccc(F)cc3)cc(=O)n2c1 ?
TDP1 cell CPT: 15.8%; TDP1 cell noCPT: -7.7%

How did CCn1c(=O)c(C(=O)Nc2ccc(C(C)=O)cc2)nc2ccccc21 do in these assays?
TDP1 cell CPT: -15.2%; TDP1 cell noCPT: -13.8%

What do the screens show for `COCCn1nnnc1C(c1ccc(C)cc1)N1CCN(Cc2ccc3c(c2)OCO3)CC1` (stereo not given)?
TDP1 cell CPT: 16.4µM*; TDP1 cell noCPT: inconclusive; uPA surface inh: 0.3%; IL-1B inflam inh: -14.4; HT1080 IDH1KD tx: 10.4%; HT1080-NT tox: 5.6%

Results for COC(=O)c1ccc(S(=O)(=O)N(C2CCCCC2)C2CCCCC2)n1C ?
TDP1 cell CPT: inconclusive; TDP1 cell noCPT: 23.1µM*; uPA surface inh: 8.8%; IL-1B inflam inh: 2.2; HT1080 IDH1KD tx: 4.8%; HT1080-NT tox: -0.7%

How did Cc1ccc2[nH]c(=O)c(CN(Cc3cccnc3)Cc3nnnn3CCN3CCOCC3)cc2c1 do in these assays?
TDP1 cell CPT: inconclusive; TDP1 cell noCPT: 20.6µM*; uPA surface inh: 0.9%; IL-1B inflam inh: 7.7; HT1080 IDH1KD tx: 8.1%; HT1080-NT tox: 21.1%

Results for CSc1cccc(NC(=O)CC(c2cccs2)N2Cc3ccccc3C2=O)c1 (stereo not given) ?
TDP1 cell CPT: 16.4µM*; TDP1 cell noCPT: inconclusive

How did CCOc1ccc(S(=O)(=O)Nc2cc3c(C(=O)OCc4ccccc4)c(C)oc3c3ccccc23)cc1 do in these assays?
TDP1 cell CPT: 11.6µM*; TDP1 cell noCPT: 29.1µM*
